Measured values from publication PMC4336329 (PLoS ONE, 2015).
Screen size: about 310,000 compounds; about 14,000 (4.5%) showed an effect of 50% or more. Effects have a minus sign here. Shown is part of a subset that was picked to be rich in strong results.

Target: human ether-à-go-go-related gene (hERG) potassium channel (human, UniProt Q12809)
Test: primary screen, population patch clamp on CHO cells stably expressing hERG; higher = less effect of the substance
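Further: peak tail current of the secondary pulse compared with the same well before compound.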

Chain of human ether-à-go-go-related gene (hERG) potassium channel (Q12809 whole entry, looked up): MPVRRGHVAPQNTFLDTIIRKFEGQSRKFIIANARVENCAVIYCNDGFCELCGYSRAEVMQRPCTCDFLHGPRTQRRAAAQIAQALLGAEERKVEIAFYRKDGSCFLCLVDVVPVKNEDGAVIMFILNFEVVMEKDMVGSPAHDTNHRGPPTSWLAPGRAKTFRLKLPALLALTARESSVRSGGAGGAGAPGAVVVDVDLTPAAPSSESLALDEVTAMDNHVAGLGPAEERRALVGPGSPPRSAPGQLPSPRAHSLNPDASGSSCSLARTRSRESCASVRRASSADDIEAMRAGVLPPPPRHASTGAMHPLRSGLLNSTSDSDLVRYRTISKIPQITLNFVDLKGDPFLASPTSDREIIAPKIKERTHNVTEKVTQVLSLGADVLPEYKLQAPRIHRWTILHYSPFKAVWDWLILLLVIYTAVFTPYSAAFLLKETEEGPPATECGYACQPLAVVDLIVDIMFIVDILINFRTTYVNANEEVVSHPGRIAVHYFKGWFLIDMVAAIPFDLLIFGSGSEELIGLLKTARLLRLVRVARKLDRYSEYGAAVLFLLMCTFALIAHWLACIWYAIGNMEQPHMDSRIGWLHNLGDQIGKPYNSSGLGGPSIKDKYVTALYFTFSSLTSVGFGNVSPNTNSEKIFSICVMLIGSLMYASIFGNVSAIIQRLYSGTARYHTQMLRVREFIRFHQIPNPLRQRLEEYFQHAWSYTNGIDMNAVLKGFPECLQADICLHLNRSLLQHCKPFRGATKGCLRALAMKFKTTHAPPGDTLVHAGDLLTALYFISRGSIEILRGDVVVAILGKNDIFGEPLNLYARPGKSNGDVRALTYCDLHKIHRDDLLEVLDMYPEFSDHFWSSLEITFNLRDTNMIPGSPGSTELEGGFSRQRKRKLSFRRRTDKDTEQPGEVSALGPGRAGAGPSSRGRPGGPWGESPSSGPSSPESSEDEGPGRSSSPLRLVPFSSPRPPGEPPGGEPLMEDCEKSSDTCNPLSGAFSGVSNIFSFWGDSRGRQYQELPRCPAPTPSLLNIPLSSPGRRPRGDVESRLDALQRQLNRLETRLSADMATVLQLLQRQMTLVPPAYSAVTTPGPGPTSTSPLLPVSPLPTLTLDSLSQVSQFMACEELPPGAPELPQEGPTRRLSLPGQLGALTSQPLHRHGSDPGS

SMILES	hERG current change (%, negative = inhibition) at 10uM [%]
COc1ccc(CCN=c2c([N+](=O)[O-])nn(-c3cccc(C)c3)n2O)cc1OC	-34.1
COc1cccc(CC(=O)N2CCN(c3ccccc3[N+](=O)[O-])CC2)c1	-21
CN(C)c1cccc(C(=O)NCCCSc2ccccc2)c1	4.72
O=[N+]([O-])c1ccc(C[n+]2c(-c3ccccc3)cc(-c3ccccc3)cc2-c2ccccc2)cc1.[O-][Cl+3]([O-])([O-])[O-]	-25.8
CCCNC(=O)c1[nH]c(C)c(C(C)=O)c1C	19.3
CCOC(=O)c1[nH]c(C)c(C(=O)N2CCc3c([nH]c4ccccc34)C2c2ccccn2)c1C (stereo not drawn)	-0.347
CCc1ccc(NC(=S)NCc2ccccc2)cc1	3.91
Cc1ccc2nc(SCc3nc4c(cnn4-c4ccccc4)c(=O)[nH]3)[nH]c2c1	15.3
COc1cc(OC)c(CN2CCN(c3ccc(F)cc3)CC2)cc1Br	-70.3
COc1ccc(OC)c(NC(=O)c2cccc(Cn3cc(Br)c([N+](=O)[O-])n3)c2)c1	-13.9
COc1ccccc1CNCC(=O)Nc1ccc(N2CCOCC2)cc1.O=C(O)C(=O)O	1.57
CN1CCN(C2Cc3cc(F)ccc3Sc3ccc(Cl)cc32)CC1.O=C(O)/C=C\C(=O)O (stereo not drawn)	-44.8
CSC1=N/C(=C\c2ccccc2F)C(=O)S1	-3.24
O=C(NCCN1CCCC1)C1CCN(S(=O)(=O)N2CCC3(CC2)OCCO3)CC1	20.5
Cc1nnc(OCc2nc3ccccc3n2C)c2ccccc12	-27.4
COc1cc(OC)c2ccc(=O)oc2c1C(CC(=O)N1CCCC1)c1ccc(N(C)C)cc1 (stereo not drawn)	10.2
O=S(=O)(Nc1ccc(O)cc1)c1cccc2cccnc12	10.2
Cc1cccn2c(=O)c3cc(S(=O)(=O)c4ccc(Br)cc4)c(=N)n(C4CCCCC4)c3nc12	18.6
COCCNC(=O)C(c1cccc(OC)c1)N(C(=O)Cn1nnc2ccccc21)c1cccnc1 (stereo not drawn)	7.66
Nn1c(SCC(=O)Nc2ccc(S(N)(=O)=O)cc2)nnc1C(F)(F)F	0.037
CN(CC(=O)OCC(=O)c1c(N)n(C)c(=O)n(C)c1=O)S(=O)(=O)c1ccc(Cl)cc1	-69.3

SMILES	hERG current change (%, negative = inhibition) at 10uM [%]
Cl.O=C(CCN1CCN(c2ccccc2F)CC1)c1ccc(Br)cc1	-84.5
CC(C)(C)c1ccc(C(=O)NNc2ccc(F)cc2F)cc1	9.96
COc1ccc(N(CC(=O)NCc2cccc(OC)c2)S(=O)(=O)c2c(C)noc2C)cc1	-41.1
O=C(CN1CCN(S(=O)(=O)N2CCOCC2)CC1)Nc1cc(Cl)ccc1Cl	-55.2
O=C(NC1CCCC1)C1CCN(C(=O)c2cccc(Cl)c2)CC1	-6.41
O=c1c2ccccc2ncn1-c1ccc(Cl)cc1[N+](=O)[O-]	-4.65
CN(C1CCCCC1)S(=O)(=O)c1ccccc1	-7.01
CCn1c(CNC(=O)c2cccs2)nnc1SCC(=O)Nc1ccc(Cl)cc1	-57.5
COc1ccc(-n2cc(CN(C)C3CCOCC3)c(-c3cccc(F)c3)n2)cc1	-29.1
CCOC(=O)c1cnc(SC)nc1Oc1cccc(NS(=O)(=O)c2ccccc2)c1	16.1
O=C(C1CCC(=O)N(C2CCCC2)C1)N1CCN(c2ccc(Cl)cc2)CC1 (stereo not drawn)	-61
CCCCn1c(=N)n(CC(O)COc2ccccc2)c2ccccc21 (stereo not drawn)	-73.1
O=C(N/N=C/c1cc(Br)cc(Br)c1O)c1ccncc1	15.6
CC(=O)c1ccc(N2CCN(C(=O)C3CCN(S(=O)(=O)c4ccc(F)cc4)CC3)CC2)cc1	-52.6
Cc1ccc(C)c(NC(=O)NCCN2CCCCC2)c1	-15.1
CCN(CC)CCNc1nc(SC)nc2sc3c(c12)CCN(C)C3	-6.12
Cc1ccc2oc(C(=O)N(Cc3ccncc3)CC3CCCO3)c(C)c2c1 (stereo not drawn)	-34.9
Nc1cc2c(cc1[N+](=O)[O-])OCCOCCOCCO2	0.413
CCOC(=O)C1CCN(CCC(=O)Nc2cccc(Cl)c2C)CC1	-5.48
O=C(c1ccccc1)N1CCC(CC2CC(c3ccc(Cl)cc3)=NO2)(C(=O)NCC2CCCCC2)CC1 (stereo not drawn)	-52
COc1ccccc1C(=O)Nc1ccc2c(c1)CCCN2C(=O)c1ccccc1	-39.8
